Measurements published in ChEMBL document CHEMBL3988442, “University of Dundee, Small-Polar-MMV Screening Library” (2021).
For some assays here: Entries with a potency or affinity are not part of this list.

How the values were obtained:
Parameters in all cases: scale not given: direction of the effect not stated beside the values
[1] = molecular target: Protein translocase subunit SecA (Escherichia coli (strain K12)) (UniProt P10408); assay: Assay to Identify E. coli SecA ATPase Inhibitors; type: functional; details: 30 µM
[2] = molecular target: T1, Ubiquitin-activating enzyme e1, putative (Leishmania donovani (strain BPK282A1)) (UniProt E9BSI1); assay: Leishmania donovani Ubiquitin Activating Enzyme (LdE1); type: functional; details: 30 µM
T1 sequence (whole entry): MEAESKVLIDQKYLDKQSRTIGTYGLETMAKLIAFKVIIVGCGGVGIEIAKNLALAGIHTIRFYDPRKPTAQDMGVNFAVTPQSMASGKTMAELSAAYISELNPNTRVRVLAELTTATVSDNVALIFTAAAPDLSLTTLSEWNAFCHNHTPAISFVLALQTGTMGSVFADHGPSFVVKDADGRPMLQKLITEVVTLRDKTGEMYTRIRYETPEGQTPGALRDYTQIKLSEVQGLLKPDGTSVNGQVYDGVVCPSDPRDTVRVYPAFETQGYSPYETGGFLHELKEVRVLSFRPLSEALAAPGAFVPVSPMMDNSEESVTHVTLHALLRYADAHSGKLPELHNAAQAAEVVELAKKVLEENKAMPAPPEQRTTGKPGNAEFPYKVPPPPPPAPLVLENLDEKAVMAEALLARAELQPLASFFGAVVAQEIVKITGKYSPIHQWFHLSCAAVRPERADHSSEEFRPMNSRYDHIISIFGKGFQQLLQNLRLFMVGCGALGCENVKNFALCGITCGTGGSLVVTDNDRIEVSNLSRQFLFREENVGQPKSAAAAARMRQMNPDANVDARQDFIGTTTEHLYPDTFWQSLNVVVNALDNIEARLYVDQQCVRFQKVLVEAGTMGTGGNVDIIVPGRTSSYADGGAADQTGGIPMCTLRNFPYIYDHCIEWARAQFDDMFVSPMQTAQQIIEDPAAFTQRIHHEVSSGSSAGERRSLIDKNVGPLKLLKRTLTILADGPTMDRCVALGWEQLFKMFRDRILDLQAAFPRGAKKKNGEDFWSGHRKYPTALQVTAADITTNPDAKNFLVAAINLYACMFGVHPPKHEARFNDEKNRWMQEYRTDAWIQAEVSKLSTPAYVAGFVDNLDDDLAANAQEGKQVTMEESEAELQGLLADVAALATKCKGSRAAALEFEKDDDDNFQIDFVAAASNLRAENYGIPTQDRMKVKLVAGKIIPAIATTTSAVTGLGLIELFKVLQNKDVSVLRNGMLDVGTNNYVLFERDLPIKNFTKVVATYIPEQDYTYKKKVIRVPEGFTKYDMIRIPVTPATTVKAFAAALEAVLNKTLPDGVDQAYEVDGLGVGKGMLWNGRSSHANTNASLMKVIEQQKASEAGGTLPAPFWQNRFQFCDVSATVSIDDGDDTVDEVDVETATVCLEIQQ

[3] = molecular target: AMP-activated protein kinase, AMPK (Homo sapiens) (UniProt P54646+O43741+P54619+Q9UGJ0+Q9Y478+Q13131+Q9UGI9); assay: AMP-dependent Kinase enzyme assay. An in vitro enzyme assay that detects ADP turnover that is directly proportional to AMPK activity. This uses naive AMPK that is activated during the assay with MK-8722; type: functional; details: 30 µM
[4] = molecular target: Sialic acid-binding Ig-like lectin 9 (Homo sapiens) (UniProt Q9Y336); assay: Hs-Siglec9 ALPHAscreen SOP 20170721; details: 10 µM
Trypanosoma cruzi = assay: Trypanosoma cruzi phosphomannomutase and mannose-1-phosphate guanylyltransferase assay; type: functional; details: 10 µM
[5] = molecular target: T2, Arginase-2, mitochondrial (Homo sapiens) (UniProt P78540); assay: in vitro enzyme assay to detect the production of urea directly proportional to the activity of Arginase II; type: functional; details: 33.3 µM; note: in the data most compounds retested in dose-response had high values
T2 sequence (whole entry): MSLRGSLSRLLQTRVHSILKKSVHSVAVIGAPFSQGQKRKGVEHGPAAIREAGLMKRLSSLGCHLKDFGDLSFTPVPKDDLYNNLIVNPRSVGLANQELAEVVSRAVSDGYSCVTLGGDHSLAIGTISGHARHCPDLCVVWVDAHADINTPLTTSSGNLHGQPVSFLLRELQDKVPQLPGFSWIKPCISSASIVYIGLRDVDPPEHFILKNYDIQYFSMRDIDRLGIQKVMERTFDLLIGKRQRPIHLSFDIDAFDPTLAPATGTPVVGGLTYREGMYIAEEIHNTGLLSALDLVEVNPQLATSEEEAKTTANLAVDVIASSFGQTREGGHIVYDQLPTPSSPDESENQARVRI

[6] = molecular target: T3, Proteasome subunit beta (Trypanosoma cruzi) (UniProt O96673); assay: Trypanosoma cruzi proteasome chymotrypsin-like activity (TcProtChymo) assay.; note: in the data most compounds retested in dose-response had high values; type: functional; details: 9.37 µM
T3 sequence (whole entry): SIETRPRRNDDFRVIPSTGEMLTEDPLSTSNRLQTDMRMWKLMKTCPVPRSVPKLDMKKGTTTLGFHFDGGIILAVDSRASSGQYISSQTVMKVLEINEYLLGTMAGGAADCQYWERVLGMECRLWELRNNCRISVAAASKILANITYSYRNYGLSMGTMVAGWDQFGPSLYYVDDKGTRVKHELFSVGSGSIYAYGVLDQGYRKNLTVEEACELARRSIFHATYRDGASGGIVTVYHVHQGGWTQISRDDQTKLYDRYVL

Homo sapiens = species on record: Homo sapiens; assay: To identify inhibition of the IFN signalling (Jak-Stat) pathway via expression of an eGFP reporter gene under the control of an IFN-stimulated response element (ISRE) containing MxA promoter.; type: functional; details: 30 µM
[7] = molecular target: T4, Tyrosyl-tRNA synthetase, putative (Trypanosoma cruzi (strain CL Brener)) (UniProt Q4DSP6); assay: Trypanosoma cruzi tyrosyl tRNA synthetase (TcYRS) _High Tyrosine SOP; type: functional; details: 30 µM; note: in the data most compounds retested in dose-response had high values
T4 sequence (whole entry): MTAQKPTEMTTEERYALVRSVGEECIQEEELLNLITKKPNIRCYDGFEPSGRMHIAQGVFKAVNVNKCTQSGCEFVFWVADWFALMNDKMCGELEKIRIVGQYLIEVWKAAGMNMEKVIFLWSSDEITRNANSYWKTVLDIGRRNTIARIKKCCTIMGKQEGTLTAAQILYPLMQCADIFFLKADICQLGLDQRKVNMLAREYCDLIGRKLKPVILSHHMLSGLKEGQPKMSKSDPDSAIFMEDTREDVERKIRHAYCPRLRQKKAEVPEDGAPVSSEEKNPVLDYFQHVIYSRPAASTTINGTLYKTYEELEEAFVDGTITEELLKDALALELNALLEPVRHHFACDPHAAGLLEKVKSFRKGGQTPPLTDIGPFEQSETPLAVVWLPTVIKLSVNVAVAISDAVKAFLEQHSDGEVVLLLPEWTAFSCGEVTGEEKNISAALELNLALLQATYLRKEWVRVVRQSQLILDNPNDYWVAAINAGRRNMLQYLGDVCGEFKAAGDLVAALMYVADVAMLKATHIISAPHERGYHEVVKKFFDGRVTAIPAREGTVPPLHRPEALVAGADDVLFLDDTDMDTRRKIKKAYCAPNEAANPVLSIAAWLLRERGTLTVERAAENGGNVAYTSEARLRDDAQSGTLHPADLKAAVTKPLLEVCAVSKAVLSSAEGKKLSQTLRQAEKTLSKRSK

[8] = molecular target: T4, Tyrosyl-tRNA synthetase, putative (Trypanosoma cruzi (strain CL Brener)); assay: Trypanosoma cruzi tyrosyl tRNA synthetase (TcYRS) SOP; type: functional; details: 30 µM
[9] = molecular target: Chromo domain-containing protein 1 (Saccharomyces cerevisiae (strain ATCC 204508 / S288c) (Baker's yeast)) (UniProt P32657); assay: ScCHD-1 Enzyme Inhibition Assay; type: functional; details: 30 µM; note: in the data most compounds retested in dose-response had high values
Chromo domain-containing protein 1 (Saccharomyces cerevisiae (strain ATCC 204508 / S288c) (Baker's yeast)), sequence (P32657 whole entry, the tested form may be a part): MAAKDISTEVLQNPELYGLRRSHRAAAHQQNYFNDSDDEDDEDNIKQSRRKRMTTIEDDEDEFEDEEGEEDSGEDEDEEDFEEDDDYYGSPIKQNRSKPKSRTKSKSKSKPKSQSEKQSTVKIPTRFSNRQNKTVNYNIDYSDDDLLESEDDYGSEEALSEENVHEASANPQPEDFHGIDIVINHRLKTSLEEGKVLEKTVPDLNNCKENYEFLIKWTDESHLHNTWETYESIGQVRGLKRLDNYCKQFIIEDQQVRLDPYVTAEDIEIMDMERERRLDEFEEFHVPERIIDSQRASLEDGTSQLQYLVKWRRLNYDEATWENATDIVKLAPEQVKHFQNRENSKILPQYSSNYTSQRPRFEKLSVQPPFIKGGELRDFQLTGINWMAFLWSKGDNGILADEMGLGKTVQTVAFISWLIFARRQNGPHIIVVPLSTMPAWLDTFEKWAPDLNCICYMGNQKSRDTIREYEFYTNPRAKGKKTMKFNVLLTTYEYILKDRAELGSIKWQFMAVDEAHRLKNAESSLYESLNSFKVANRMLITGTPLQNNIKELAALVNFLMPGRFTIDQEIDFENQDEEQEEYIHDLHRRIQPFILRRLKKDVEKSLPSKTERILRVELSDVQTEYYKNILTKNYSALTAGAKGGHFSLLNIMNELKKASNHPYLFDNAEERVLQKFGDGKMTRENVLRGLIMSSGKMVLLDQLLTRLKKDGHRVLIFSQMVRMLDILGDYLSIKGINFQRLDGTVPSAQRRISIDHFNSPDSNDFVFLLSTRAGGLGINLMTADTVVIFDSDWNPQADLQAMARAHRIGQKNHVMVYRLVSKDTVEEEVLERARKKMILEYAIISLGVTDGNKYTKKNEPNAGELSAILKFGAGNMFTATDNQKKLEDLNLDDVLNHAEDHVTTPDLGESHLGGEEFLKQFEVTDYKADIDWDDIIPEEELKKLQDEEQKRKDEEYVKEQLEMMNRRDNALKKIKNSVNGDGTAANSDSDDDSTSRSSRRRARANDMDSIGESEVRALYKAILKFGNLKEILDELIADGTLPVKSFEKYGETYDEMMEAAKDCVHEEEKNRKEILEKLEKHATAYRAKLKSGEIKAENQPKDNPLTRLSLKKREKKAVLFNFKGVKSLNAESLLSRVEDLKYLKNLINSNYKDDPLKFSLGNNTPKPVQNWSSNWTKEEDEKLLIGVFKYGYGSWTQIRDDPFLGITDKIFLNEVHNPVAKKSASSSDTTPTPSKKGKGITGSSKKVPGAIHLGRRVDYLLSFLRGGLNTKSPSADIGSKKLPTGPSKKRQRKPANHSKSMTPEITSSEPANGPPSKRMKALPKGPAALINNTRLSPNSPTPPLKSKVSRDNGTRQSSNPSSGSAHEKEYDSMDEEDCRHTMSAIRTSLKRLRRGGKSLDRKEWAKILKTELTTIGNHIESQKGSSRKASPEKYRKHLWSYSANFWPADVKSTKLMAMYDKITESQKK

Protein translocase subunit SecA (Escherichia coli (strain K12)), sequence (P10408 whole entry): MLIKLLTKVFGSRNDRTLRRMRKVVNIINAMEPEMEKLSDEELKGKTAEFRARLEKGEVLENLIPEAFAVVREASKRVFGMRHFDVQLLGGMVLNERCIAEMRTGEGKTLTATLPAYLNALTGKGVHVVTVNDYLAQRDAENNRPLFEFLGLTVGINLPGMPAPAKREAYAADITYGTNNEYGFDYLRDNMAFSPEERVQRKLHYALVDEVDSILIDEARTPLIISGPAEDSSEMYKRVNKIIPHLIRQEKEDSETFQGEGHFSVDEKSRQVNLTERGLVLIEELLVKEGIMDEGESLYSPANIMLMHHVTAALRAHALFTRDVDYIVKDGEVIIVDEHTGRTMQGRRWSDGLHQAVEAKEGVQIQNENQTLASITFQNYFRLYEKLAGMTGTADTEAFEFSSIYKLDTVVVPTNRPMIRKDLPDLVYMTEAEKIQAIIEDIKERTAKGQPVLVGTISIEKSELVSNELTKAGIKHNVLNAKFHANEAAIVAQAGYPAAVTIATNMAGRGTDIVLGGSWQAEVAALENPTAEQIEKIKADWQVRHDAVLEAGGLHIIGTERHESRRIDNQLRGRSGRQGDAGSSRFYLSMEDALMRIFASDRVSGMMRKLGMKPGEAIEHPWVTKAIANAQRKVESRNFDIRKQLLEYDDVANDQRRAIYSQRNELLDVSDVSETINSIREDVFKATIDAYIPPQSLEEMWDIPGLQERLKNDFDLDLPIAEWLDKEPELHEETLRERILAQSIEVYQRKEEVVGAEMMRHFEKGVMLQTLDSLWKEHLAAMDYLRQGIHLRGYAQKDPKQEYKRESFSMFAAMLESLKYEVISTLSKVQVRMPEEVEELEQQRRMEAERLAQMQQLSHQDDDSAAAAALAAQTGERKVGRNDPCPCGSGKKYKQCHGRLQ
Sialic acid-binding Ig-like lectin 9 (Homo sapiens), sequence (Q9Y336 whole entry): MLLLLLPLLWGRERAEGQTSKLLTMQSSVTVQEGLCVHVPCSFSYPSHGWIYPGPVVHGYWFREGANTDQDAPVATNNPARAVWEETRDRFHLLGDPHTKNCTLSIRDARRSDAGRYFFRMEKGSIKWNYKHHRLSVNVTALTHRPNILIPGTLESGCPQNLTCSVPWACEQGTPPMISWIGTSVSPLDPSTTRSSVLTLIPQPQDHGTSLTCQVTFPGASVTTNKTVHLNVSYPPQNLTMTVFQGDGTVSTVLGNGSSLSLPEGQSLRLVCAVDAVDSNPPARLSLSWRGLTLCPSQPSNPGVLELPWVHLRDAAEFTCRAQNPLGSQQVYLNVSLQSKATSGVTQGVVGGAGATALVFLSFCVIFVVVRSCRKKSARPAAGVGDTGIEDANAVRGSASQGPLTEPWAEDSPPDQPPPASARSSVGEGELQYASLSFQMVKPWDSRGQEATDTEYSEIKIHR

Row | Compound | Percent Effect [1] [%] | Percent Effect [2] [%] | Percent Effect [3] [%] | Percent Effect [4] [%] | Percent Effect (Trypanosoma cruzi) [%] | Percent Effect [5] [%] | Percent Effect [6] [%] | Percent Effect (Homo sapiens) [%] | Percent Effect [7] [%] | Percent Effect [8] [%] | Percent Effect [9] [%]
1 | COc1cc(C)nc(N2CCN(C(=O)c3ccc(Cl)o3)CC2)n1 | -3.23 | 2.7 | -4.07 | -1.86 | 2.17 | -0.802 | -3.06 | -0.0966 | 2.46 | 3.7 | 1.52
2 | Cc1ccc(C(=O)NCCCNS(C)(=O)=O)cc1-n1cccc1 | -3.12 | 13.2 | 12.3 | -1.07 | 3.99 | 9.47 | 15.2 | 9.99 | 6.38 | 10.4 | -5.78
3 | Cc1cnc(N)c(C(=O)C2CCN(C(=O)c3ccccc3F)CC2)c1 | -7.77 | 13.3 | 4.93 | 7.45 | 2.76 | -2.56 | 6.26 | 33 | 7.45 | 8.97 | -6.49
4 | COCCNC(=O)[C@H]1CN(Cc2scnc2C)C[C@H]2OCC[C@@H]12 | -3.71 | 5.48 | 0.0499 | 5.36 | 3.77 | 1.2 | 1.11 | 4.51 | 5.21 | 16.1 | 1.51
5 | Cc1ccc(CC2CCCN2CC(=O)NCc2ccccn2)cc1 (configuration not stated) | -7.47 | -5.26 | -11.2 | 3.27 | -1.66 | 2.37 | 8.53 | -4.78 | 7.45 | 13 | -2.14
6 | Cn1cc(NS(=O)(=O)c2ccc(OC(F)(F)F)cc2)ccc1=O | -4.62 | 7.59 | -136 | -4.96 | -9.73 | -1.9 | 0.246 | 62.5 | 0.493 | 8.86 | -4.48
7 | C[C@@H]1C[C@@H]2CCN(C(=O)c3cnccn3)C[C@H]2O1 | -2.4 | -2.7 | 5.23 | -2.15 | -1.95 | 0.417 | -0.592 | 3.34 | 1.98 | -3.66 | -0.0529
8 | O=C1NCC2(CCCN(Cc3ccccc3F)C2)Oc2ccccc21 (configuration not stated) | 1.88 | 12.2 | 9.79 | -6.32 | -2.77 | 5.34 | 9.52 | 9.51 | 3.23 | 9.09 | -14.2
9 | Cc1ncsc1-c1nnc(C2CCN(Cc3ccc(F)cc3)CC2)o1 | -0.551 | -4.05 | 20 | -0.16 | 1.19 | -0.696 | 1.25 | -6.87 | 0 | -6.49 | -19.5
10 | O=C1N(CCCc2ccccc2)CCCC1(O)CNCc1ccccc1 (configuration not stated) | -3.24 | 2.7 | -10.2 | 31.6 | 4.4 | -0.248 | 8.5 | -7.46 | 8.6 | 18.5 | -3.9
11 | CN1CCN(C(=O)Cc2cccc(F)c2)Cc2cccnc21 | -3.84 | 2.6 | -0.44 | 1.15 | 8.55 | -9.65 | -0.499 | 6.92 | 2.15 | 3.7 | -6.06
12 | OCC1CCCN1c1cc(NCCc2c[nH]c3ccccc23)ncn1 (configuration not stated) | -4.95 | 0 | 12.3 | -7.58 | -2.15 | 0 | 18.6 | 35.3 | 1.07 | 7.5 | -5.88
13 | Cc1ccc(Cc2cnc(NC(=O)C3CNC(=O)N3)s2)cc1F (configuration not stated) | -2.83 | 8.86 | 4.79 | 5.91 | 0.308 | 1.5 | 16.6 | -4.36 | -3.12 | 17.7 | -8.88
14 | CCN(CC)Cc1cn2c(n1)CN(C(=O)c1cnccn1)CC2 | -2.54 | 10.8 | 3.85 | -1.54 | -3.62 | 6.69 | 19.9 | -5.71 | 3.24 | 7.69 | 0.514
15 | Cn1c(CC2CCS(=O)(=O)C2)nnc1SCCOc1cccc(Cl)c1 (configuration not stated) | -2.94 | 10.8 | -5.55 | 20.9 | 4.99 | 3.23 | 14.8 | -7.24 | 4.3 | 16.1 | -10.4
16 | CC(C)c1nc(CN(C)C2CCN(CC(F)(F)F)C2)no1 (configuration not stated) | -5.29 | 5.48 | -3.78 | -4.08 | -0.588 | 2.73 | 6.57 | -2.57 | 4.3 | 10 | -1.35
17 | CC(C)NC(=O)[C@@H]1C[C@H](N)CN1C(=O)c1cc2c([nH]c1=O)CCCC2 | -2.48 | 6.94 | -2.43 | -9.13 | -1.46 | 1.77 | 17.7 | 3.48 | 4.21 | 7.69 | -3.08
18 | CC(C)N(C)Cc1cnc2n1CCN(CCc1ccccc1)C2 | -3.87 | 5.41 | 23.2 | -2.38 | 0.586 | -2.92 | 9.04 | -8.89 | 6.93 | 8.54 | 0.182
19 | O=C(NCc1csc(Br)c1)c1ccncc1 | -2.58 | 19 | 5.52 | 2.28 | 0.103 | 2.8 | 11.3 | 21.8 | -1.04 | 15.2 | -29.5
20 | CCc1n[nH]c(C2CN(C(=O)c3csnn3)CCO2)n1 (configuration not stated) | -7.28 | 10.4 | 0.934 | 4.09 | 7.15 | -5.26 | 6.06 | 3.52 | 2.86 | 11.8 | -11.6
21 | Cc1noc([C@H]2C[C@@H]3CCN(CC4CC4)C[C@H]3O2)n1 | -4.27 | 7.79 | 4.66 | 0.715 | -1.48 | -0.645 | 3.13 | 4.2 | -1.06 | 3.85 | -3.28
22 | CN(C)CC(=O)N1CCOCC2(C1)CN(c1ccccc1)C(=O)CO2 (configuration not stated) | 1.58 | 8 | 11.2 | -1.53 | -4.05 | -56.8 | 3.08 | -9.58 | 5.21 | -22.5 | -7.95
